Measurements as given in PubChem BioAssay (Tox21).
Records with an inconclusive call do not appear. A call without a number means that no potency is given here. Unmarked numbers belong to inactive results. The source made the active and inactive calls. Calls follow the shape of the dose curve; as a rule, active = well fitted inhibition curve with a large enough effect in the signal ratio in the repeat runs (not every such curve was filed as active); inconclusive = weak or mixed curves; inactive = flat fitted curve, though single readings scatter; the % refers to the signal ratio.

biological target: Progesterone receptor (Homo sapiens) (UniProt P06401); test: qHTS assay to identify small molecule antagonists of the progesterone receptor (PR) signaling pathway (AID 1346795); conditions: PR-UAS-bla HEK293T, beta-lactamase FRET ratio, 16 h; series mostly up to 42.5 µM
Excerpt: National Center for Advancing Translational Sciences [NCATS]
NIH Chemical Genomics Center [NCGC]
U.S. Environmental Protection Agency [EPA]
National Institutes of Environmental Health Sciences [NIEHS]
National Toxicology Program [NTP]
U.S. Food and Drug Administration [FDA]
Progesterone receptor (PR), a nuclear hormone receptor, plays an important role in development, metabolic homeostasis and reproduction. […] Endocrine disrupting chemicals (EDCs) and their interactions with steroid hormone receptors like PR causes disruption of normal endocrine function. To identify the compounds that inhibit PR signaling, a PR-UAS-bla GripTite cell line i.e. PR-UAS-bla HEK293T (Invitrogen, Carlsbad, CA, USA) containing a beta-lactamase reporter gene under the control of an Upstream Activator Sequence (UAS) was used to screen Tox21 10K compound library.
Tox21 Assay Protocol Summary:
PR-UAS-bla HEK293T cells were dispensed at 3,000 cells/4 uL of assay medium containing 2% charcoal stripped FBS per well into black wall/clear-bottom 1536-well plates using a Multidrop Combi (ThermoFisher Scientific, Waltham, MA) dispenser. After the assay plates were incubated at a 37C and 5% CO2 for 6 hr, 23 nL of compounds dissolved in DMSO, positive controls or DMSO only was transferred to the assay plate by a Pintool station (Kalypsys, San Diego, CA), followed by addition of 1 uL (1nM as final concentration) of Promegestone (R5020) in assay medium using a BioRAPTR FRD (Flying Reagent Dispenser, Aurora Discovery, San Diego, CA). The plates were incubated at 37C and 5% CO2 for 16 hr. Then 1 uL of LiveBLAzer B/G FRET substrate was added using a FRD. After the plates were incubated at room temperature for 2 hours, fluorescence intensity was measured by an Envision plate reader (PerkinElmer, Shelton, CT).

Sequence of Progesterone receptor (Homo sapiens) (P06401 whole entry, looked up): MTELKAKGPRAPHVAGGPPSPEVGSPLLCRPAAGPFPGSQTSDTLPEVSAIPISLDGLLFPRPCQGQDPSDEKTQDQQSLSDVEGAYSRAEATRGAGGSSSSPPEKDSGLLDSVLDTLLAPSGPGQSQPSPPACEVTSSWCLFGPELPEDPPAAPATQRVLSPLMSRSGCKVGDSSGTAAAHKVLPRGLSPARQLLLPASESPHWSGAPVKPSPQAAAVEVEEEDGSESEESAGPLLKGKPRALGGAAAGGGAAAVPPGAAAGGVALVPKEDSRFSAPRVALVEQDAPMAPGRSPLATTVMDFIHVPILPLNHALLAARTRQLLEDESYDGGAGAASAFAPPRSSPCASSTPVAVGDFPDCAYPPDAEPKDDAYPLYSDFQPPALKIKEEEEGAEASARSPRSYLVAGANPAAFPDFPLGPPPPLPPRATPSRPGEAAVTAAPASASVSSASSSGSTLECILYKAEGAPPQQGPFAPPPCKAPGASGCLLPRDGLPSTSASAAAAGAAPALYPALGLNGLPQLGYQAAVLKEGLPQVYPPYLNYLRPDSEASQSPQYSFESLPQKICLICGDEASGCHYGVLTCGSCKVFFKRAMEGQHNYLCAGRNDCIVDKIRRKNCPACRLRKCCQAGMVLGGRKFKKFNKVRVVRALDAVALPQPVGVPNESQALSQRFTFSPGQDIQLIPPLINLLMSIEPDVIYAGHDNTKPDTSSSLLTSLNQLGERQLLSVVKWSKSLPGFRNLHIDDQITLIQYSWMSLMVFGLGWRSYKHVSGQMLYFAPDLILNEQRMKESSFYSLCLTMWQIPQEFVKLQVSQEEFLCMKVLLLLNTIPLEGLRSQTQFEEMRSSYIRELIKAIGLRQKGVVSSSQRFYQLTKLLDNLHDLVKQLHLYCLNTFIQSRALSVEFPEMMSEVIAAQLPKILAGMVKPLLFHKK

Row | SMILES | Potency | activity change, negative = inhibition
1 | Cc1ccc(Cl)cc1Cl | inactive | 
2 | CC1=CC(C)C(C=O)CC1 (stereo not given) | inactive | 
3 | C[C@](N)(Cc1ccc(O)cc1)C(=O)O |  | 12.2% [at 8.39 µM]
4 | C[N+](C)(C)CC(O)CC(=O)[O-] (stereo not given) | inactive | 
5 | O=C(CCCN1CCN(c2ccccn2)CC1)c1ccc(F)cc1 | inactive | 
6 | CCN(CC)CCOCCOC(=O)C1(c2ccccc2)CCCC1 | inactive | 
7 | O=c1n(CCO)c(=O)n(CCO)c(=O)n1CCO | inactive | 
8 | N[C@H](C(=O)O)c1ccc(O)cc1 | inactive | 
9 | CCN1CCC[C@H]1CNC(=O)c1cc(S(N)(=O)=O)ccc1OC | inactive | 
10 | CCOC(=O)c1ccc(C)cc1 | inactive | 
11 | OC[C@]1(O)OC[C@@H](O)[C@H](O)[C@@H]1O | inactive | 
12 | CCOC(=O)CC(C)=O | inactive | 
13 | CC(=O)OCC(CCn1cnc2cnc(N)nc21)COC(C)=O | inactive | 
14 | CC(C)CNCC(C)C | inactive | 
15 | Nc1c2c(nc3ccccc13)CCCC2O (stereo not given) | inactive | 
16 | Nc1ccc(S(=O)(=O)Nc2ccnn2-c2ccccc2)cc1 | inactive | 
17 | CCOC(=O)c1c(C)n(C)c2ccc(O)cc12 | inactive | 
18 | OC1CCCCC1c1ccccc1 (stereo not given) | inactive | 
19 | O=C(c1ccccc1)C1CCCCC1 | inactive | 
20 | CCCCOCCOCCOCCCC | inactive | 

Row | SMILES | Potency | activity change, negative = inhibition
21 | CC(C)c1cc2c(cc1S(=O)(=O)O)[C@@]1(C)CCC[C@@](C)(C(=O)O)[C@@H]1CC2 | inactive | 
22 | COc1ccccc1OCC(O)CN1CCN(CC(=O)Nc2c(C)cccc2C)CC1 (stereo not given) | inactive | 
23 | O=c1cc(CO)occ1O | inactive | 
24 | Nc1ccccc1S(=O)(=O)O | inactive | 
25 | Cc1ccc(=O)n(-c2ccccc2)c1 | inactive | 
26 | Cc1cc2c(cc1S(N)(=O)=O)S(=O)(=O)CCC2 | inactive | 
27 | COC(=O)[C@@H](N)Cc1ccc(O)c(O)c1 | inactive | 
28 | CCN(Cc1ccncc1)C(=O)C(CO)c1ccccc1 (stereo not given) | inactive | 
29 | CC1(C)CO[C@@H](CC(=O)O)CN1 | inactive | 
30 | O=C(O)Cc1ccc(CCNS(=O)(=O)c2ccc(Cl)cc2)cc1 | inactive | 
31 | COC(=O)c1ccc(C)cc1C1=NC(C)(C(C)C)C(=O)N1 (stereo not given) | inactive | 
32 | CC(C(=O)O)c1ccc(CC2CCCC2=O)cc1 (stereo not given) | inactive | 
33 | CC(=O)OC/C=C(\C)CC/C=C(\C)CCC=C(C)C | inactive | 
34 | CCN(CC)CCNC(=O)c1cc(S(C)(=O)=O)ccc1OC | inactive | 
35 | CCOc1ccc(C(=O)OCCN(CC)CC)cc1 | inactive | 
36 | CC(C)CCCC(C)N (stereo not given) | inactive | 
37 | CCOC(=O)C(=O)OCC | inactive | 
38 | CCc1nccnc1CC | inactive | 
39 | O=S(O)CO | inactive | 
40 | O=C1CCCN1C1CCCCC1 | inactive | 
